# Where “and” joins values, the source holds several entries; their conditions need not be identical. Equal values may be shown once. About 2,000 (36%) of roughly 5,500 compounds were called active. Not shown: some 18% with an inconclusive outcome. Rule as the data show it: active = normalized growth mostly below about 0.91 (no sharp cut-off); inconclusive = no clear call, values can overlap the other calls; inactive = mostly above about 0.92. The list shows a part of the results. A structure can be active in one record and inactive in another.
# Assay: chemical genetic growth profiling, strain panel (AID 1159580);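 also: tested at 20 µM; growth read once vehicle control cultures reached saturation at 30 °C; 1 = growth at the plate median or of vehicle wells; lower values mean less growth of the strain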
# Conditions: growth OD
smiles,measurement,setting,value
O=c1c2ccccc2[se]n1-c1ccccc1,normalized growth,"S. cerevisiae deletion strains, locus YJR075W, strain HOC1, stronger effect = lower value",0.0678 (active)
same,normalized growth,"S. cerevisiae deletion strains, locus YKL068W, stronger effect = lower value",0.0623 (active)
same,normalized growth,"S. cerevisiae deletion strains, locus YKL085W, strain MDH1 (second series), stronger effect = lower value",0.0549 (active)
same,normalized growth,"S. cerevisiae deletion strains, locus YKL085W, strain MDH1, stronger effect = lower value",0.0549 (active)
same,normalized growth,"S. cerevisiae deletion strains, locus YKL160W, strain elf1, stronger effect = lower value",0.0672 (active)
same,normalized growth,"S. cerevisiae deletion strains, locus YKL190W, strain CNB1, stronger effect = lower value",0.0495 (active)
same,normalized growth,"S. cerevisiae deletion strains, locus YKR001C, strain vps1, stronger effect = lower value",0.064 (active)
same,normalized growth,"S. cerevisiae deletion strains, locus YKR026C, strain gcn3, stronger effect = lower value",0.0615 (active)
same,normalized growth,"S. cerevisiae deletion strains, locus YKR091W, strain srl3, stronger effect = lower value",0.0622 (active)
same,normalized growth,"S. cerevisiae deletion strains, locus YLL001W, strain dnm1, stronger effect = lower value",0.0729 (active)
same,normalized growth,"S. cerevisiae deletion strains, locus YLL026W, stronger effect = lower value",0.0595 (active)
same,normalized growth,"S. cerevisiae deletion strains, locus YLL041C, strain sdh2, stronger effect = lower value",0.0595 (active)
same,normalized growth,"S. cerevisiae deletion strains, locus YLR027C, strain aat2, stronger effect = lower value",0.0567 (active)
same,normalized growth,"S. cerevisiae deletion strains, locus YLR039C, strain RIC1, stronger effect = lower value",0.0906 (active)
same,normalized growth,"S. cerevisiae deletion strains, locus YLR058C, strain SHM2, stronger effect = lower value",0.955 (inactive)
same,normalized growth,"S. cerevisiae deletion strains, locus YLR102C, strain apc9, stronger effect = lower value",0.0627 (active)
same,normalized growth,"S. cerevisiae deletion strains, locus YLR113W, strain HOG1, stronger effect = lower value",0.138 (active)
same,normalized growth,"S. cerevisiae deletion strains, locus YLR221C, strain rsa3, stronger effect = lower value",0.061 (active)
same,normalized growth,"S. cerevisiae deletion strains, locus YLR258W, strain gsy2, stronger effect = lower value",0.0609 (active)
same,normalized growth,"S. cerevisiae deletion strains, locus YLR262C, strain YPT6 (second series), stronger effect = lower value",0.0795 (active)
same,normalized growth,"S. cerevisiae deletion strains, locus YLR262C, strain YPT6, stronger effect = lower value",0.0981 (active)
same,normalized growth,"S. cerevisiae deletion strains, locus YLR268W, strain sec22, stronger effect = lower value",0.0733 (active)
same,normalized growth,"S. cerevisiae deletion strains, locus YLR320W, strain mms22, stronger effect = lower value",0.0819 (active)
same,normalized growth,"S. cerevisiae deletion strains, locus YLR330W, strain CHS5, stronger effect = lower value",0.0552 (active)
same,normalized growth,"S. cerevisiae deletion strains, locus YLR342W, strain FKS1 (second series), stronger effect = lower value",0.0785 (active)
same,normalized growth,"S. cerevisiae deletion strains, locus YLR342W, strain FKS1, stronger effect = lower value",0.0773 (active)
same,normalized growth,"S. cerevisiae deletion strains, locus YLR357W, strain rsc2, stronger effect = lower value",0.117 (active)
same,normalized growth,"S. cerevisiae deletion strains, locus YLR370C, strain arc18, stronger effect = lower value",0.0623 (active)
same,normalized growth,"S. cerevisiae deletion strains, locus YLR371W, strain rom2, stronger effect = lower value",0.0624 (active)
same,normalized growth,"S. cerevisiae deletion strains, locus YLR384C, strain iki3, stronger effect = lower value",0.554 (active)
same,normalized growth,"S. cerevisiae deletion strains, locus YLR418C, strain cdc73, stronger effect = lower value",0.0967 (active)
same,normalized growth,"S. cerevisiae deletion strains, locus YML016C, strain PPZ1, stronger effect = lower value",0.0497 (active)
same,normalized growth,"S. cerevisiae deletion strains, locus YML032C, strain rad52, stronger effect = lower value",0.832 (active)
same,normalized growth,"S. cerevisiae deletion strains, locus YML120C, strain ndi1, stronger effect = lower value",0.724 (active)
same,normalized growth,"S. cerevisiae deletion strains, locus YML124C, strain tub3, stronger effect = lower value",0.0602 (active)
same,normalized growth,"S. cerevisiae deletion strains, locus YMR058W, strain fet3, stronger effect = lower value",0.062 (active)
same,normalized growth,"S. cerevisiae deletion strains, locus YMR078C, strain ctf18, stronger effect = lower value",0.0748 (active)
same,normalized growth,"S. cerevisiae deletion strains, locus YMR125W, strain sto1, stronger effect = lower value",0.0783 (active)
same,normalized growth,"S. cerevisiae deletion strains, locus YMR129W, stronger effect = lower value",0.0579 (active)
same,normalized growth,"S. cerevisiae deletion strains, locus YMR205C, strain PFK2, stronger effect = lower value",0.134 (active)
same,normalized growth,"S. cerevisiae deletion strains, locus YMR223W, strain ubp8, stronger effect = lower value",0.0699 (active)
same,normalized growth,"S. cerevisiae deletion strains, locus YMR231W, strain pep5, stronger effect = lower value",0.0661 (active)
same,normalized growth,"S. cerevisiae deletion strains, locus YMR263W, strain SAP30, stronger effect = lower value",0.065 (active)
same,normalized growth,"S. cerevisiae deletion strains, locus YMR307W, strain GAS1, stronger effect = lower value",0.116 (active) and 0.922 (inactive)
same,normalized growth,"S. cerevisiae deletion strains, locus YNL067W, strain RPL9B, stronger effect = lower value",0.0566 (active)
same,normalized growth,"S. cerevisiae deletion strains, locus YNL071W, strain lat1, stronger effect = lower value",0.0612 (active)
same,normalized growth,"S. cerevisiae deletion strains, locus YNL128W, strain TEP1, stronger effect = lower value",0.0628 (active)
same,normalized growth,"S. cerevisiae deletion strains, locus YNL153C, strain GIM3, stronger effect = lower value",0.0713 (active) and 0.0822 (active)
same,normalized growth,"S. cerevisiae deletion strains, locus YNL175C, strain NOP13, stronger effect = lower value",0.998 (inactive)
same,normalized growth,"S. cerevisiae deletion strains, locus YNL183C, strain NPR1, stronger effect = lower value",0.841 (inactive)
same,normalized growth,"S. cerevisiae deletion strains, locus YNL197C, strain WHI3, stronger effect = lower value",0.924 (inactive)
same,normalized growth,"S. cerevisiae deletion strains, locus YNL209W, strain ssb2, stronger effect = lower value",0.0633 (active)
same,normalized growth,"S. cerevisiae deletion strains, locus YNL224C, strain SQS1, stronger effect = lower value",0.826 (active)
same,normalized growth,"S. cerevisiae deletion strains, locus YNL233W, strain BNI4, stronger effect = lower value",0.0552 (active)
same,normalized growth,"S. cerevisiae deletion strains, locus YNL248C, strain rpa49, stronger effect = lower value",0.0871 (active)
same,normalized growth,"S. cerevisiae deletion strains, locus YNL250W, strain rad50, stronger effect = lower value",0.101 (active)
same,normalized growth,"S. cerevisiae deletion strains, locus YNL271C, strain bni1, stronger effect = lower value",0.0626 (active)
same,normalized growth,"S. cerevisiae deletion strains, locus YNL298W, strain CLA4, stronger effect = lower value",0.0625 (active)
same,normalized growth,"S. cerevisiae deletion strains, locus YNL307C, strain MCK1, stronger effect = lower value",0.0743 (active)
same,normalized growth,"S. cerevisiae deletion strains, locus YNL322C, strain KRE1 (second series), stronger effect = lower value",0.299 (active)
same,normalized growth,"S. cerevisiae deletion strains, locus YNL322C, strain KRE1, stronger effect = lower value",0.0495 (active) and 0.989 (inactive)
same,normalized growth,"S. cerevisiae deletion strains, locus YNR049C, strain mso1, stronger effect = lower value",0.0582 (active)
same,normalized growth,"S. cerevisiae deletion strains, locus YNR052C, strain pop2, stronger effect = lower value",0.851 (active)
same,normalized growth,"S. cerevisiae deletion strains, locus YOL006C, strain TOP1, stronger effect = lower value",0.102 (active)
same,normalized growth,"S. cerevisiae deletion strains, locus YOL012C, strain htz1",0.238 (inactive)
same,normalized growth,"S. cerevisiae deletion strains, locus YOL147C, strain pex11, stronger effect = lower value",1.01 (inactive)
same,normalized growth,"S. cerevisiae deletion strains, locus YOR001W, strain rrp6, stronger effect = lower value",0.459 (active)
same,normalized growth,"S. cerevisiae deletion strains, locus YOR061W, strain CKA2, stronger effect = lower value",0.0469 (active)
same,normalized growth,"S. cerevisiae deletion strains, locus YOR069W, strain VPS5, stronger effect = lower value",0.0489 (active)
same,normalized growth,"S. cerevisiae deletion strains, locus YOR070C, strain gyp1, stronger effect = lower value",0.0603 (active)
same,normalized growth,"S. cerevisiae deletion strains, locus YOR080W, strain dia2, stronger effect = lower value",0.803 (active)
same,normalized growth,"S. cerevisiae deletion strains, locus YOR083W, strain WHI5 (second series), stronger effect = lower value",0.0766 (active)
same,normalized growth,"S. cerevisiae deletion strains, locus YOR083W, strain WHI5, stronger effect = lower value",0.0645 (active)
same,normalized growth,"S. cerevisiae deletion strains, locus YOR106W, strain vam3, stronger effect = lower value",0.0667 (active)
same,normalized growth,"S. cerevisiae deletion strains, locus YOR136W, strain idh2, stronger effect = lower value",0.0722 (active)
same,normalized growth,"S. cerevisiae deletion strains, locus YOR144C, strain elg1, stronger effect = lower value",1.01 (inactive)
same,normalized growth,"S. cerevisiae deletion strains, locus YOR184W, strain ser1, stronger effect = lower value",0.0757 (active)
same,normalized growth,"S. cerevisiae deletion strains, locus YOR231W, strain MKK1, stronger effect = lower value",0.118 (active)
same,normalized growth,"S. cerevisiae deletion strains, locus YOR265W, strain rbl2, stronger effect = lower value",0.0602 (active)
same,normalized growth,"S. cerevisiae deletion strains, locus YOR270C, strain vph1, stronger effect = lower value",0.103 (active)
same,normalized growth,"S. cerevisiae deletion strains, locus YOR290C, strain snf2, stronger effect = lower value",0.888 (inactive)
same,normalized growth,"S. cerevisiae deletion strains, locus YOR316C, strain cot1, stronger effect = lower value",0.063 (active)
same,normalized growth,"S. cerevisiae deletion strains, locus YPL051W, strain arl3, stronger effect = lower value",0.0663 (active)
same,normalized growth,"S. cerevisiae deletion strains, locus YPL055C, strain LGE1, stronger effect = lower value",0.0731 (active)
same,normalized growth,"S. cerevisiae deletion strains, locus YPL078C, strain atp4, stronger effect = lower value",0.707 (active)
same,normalized growth,"S. cerevisiae deletion strains, locus YPL106C, strain sse1, stronger effect = lower value",0.105 (active)
same,normalized growth,"S. cerevisiae deletion strains, locus YPL240C, strain hsp82, stronger effect = lower value",0.0588 (active)
same,normalized growth,"S. cerevisiae deletion strains, locus YPL241C, strain CIN2, stronger effect = lower value",0.0501 (active) and 0.992 (inactive)
same,normalized growth,"S. cerevisiae deletion strains, locus YPL256C, strain CLN2, stronger effect = lower value",0.113 (active)
same,normalized growth,"S. cerevisiae deletion strains, locus YPR119W, strain clb2, stronger effect = lower value",0.0638 (active)
same,normalized growth,"S. cerevisiae deletion strains, locus YPR141C, strain kar3, stronger effect = lower value",0.0669 (active)
same,normalized growth,"S. cerevisiae deletion strains, locus YPR163C, strain tif3, stronger effect = lower value",0.0717 (active)
same,normalized growth,"S. cerevisiae deletion strains, locus YPR167C, strain met16, stronger effect = lower value",0.0625 (active)
same,normalized growth,"S. cerevisiae deletion strains, strain wtn01, stronger effect = lower value",0.0617 (active)
same,normalized growth,"S. cerevisiae strains, strain wild type, stronger effect = lower value",0.0481 (active)

# Source: PubChem BioAssay AID1159580 (chemical genetic matrix, 2015)
